# VP16 counter – Gal4-VP16 reporter inhibition counter-screen; Drosophila S2 Gal4-VP16 UAS-luciferase, luminescence, 20 h; Potency, µM (titrated, usually from 53.6 µM), inactives show top-dose activity, negative = inhibition, usual class: inhibitors; 310,000 tested, 3.5% active; AID 2546;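 note: Gal4-VP16 expression switched on by copper sulfate through the metallothionein promoter; % is set by controls: 0 for no effect and ±100 for the full control effect; nearly all actives have a fitted effect of over 50% in size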
# KB-V1 MDR tox – KB-V1 MDR subline cytotoxicity | KB-V1 MDR cells viability, CellTiter-Glo, 72 h | Potency, µM (titrated, usually from 46.1 µM), usual class: cytotoxic | 400,000 tested, 3.4% active | AID 1347076; note: % is set by controls: 0 for no effect and ±100 for the full control effect; nearly all actives have a fitted effect of over 60% in size
#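 KB-V1 MDR subline cells in DMEM (phenol-red free, 10% FBS) exposed to compounds in qHTS concentration series for 72 h at 37 degrees C. Viability read by CellTiter-Glo luminescence; concentration-effect curves fitted after normalization and correction.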
# SW480 rerep – inducers of DNA re-replication in SW480 colon cancer cells | SW480 DNA re-replication, Hoechst DNA content imaging, 48 h | Potency, µM (highest dose often 46.1 µM), for the others: top-dose re-replication activation, hits mostly activators | 340,000 tested, 1.8% active | AID 624297; note: % of control where 0% means no effect; nearly all actives have a fitted effect of over 55% in size
#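 Quantitative HTS format with DMSO vehicle controls; 48 hr drug incubation at 37 C, then 40 min Hoechst staining and scanning imager measurement at 405 nm excitation.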
# RORg inh – blocks mouse ROR gamma transcriptional activity; 310,000 tested, 5.4% active; P51450; Drosophila S2 Gal4-RORgamma UAS-luciferase reporter, 20 h; Potency, µM (doses to about 53.6 µM), without a hit: at the highest dose activity change, negative = inhibition, actives largely listed as inhibitors; note: % is set by controls: 0 for no effect and ±100 for the full control effect; nearly all actives have a fitted effect of over 60% in size
# Target sequence (P51450 whole entry, looked up, the tested form may be a part): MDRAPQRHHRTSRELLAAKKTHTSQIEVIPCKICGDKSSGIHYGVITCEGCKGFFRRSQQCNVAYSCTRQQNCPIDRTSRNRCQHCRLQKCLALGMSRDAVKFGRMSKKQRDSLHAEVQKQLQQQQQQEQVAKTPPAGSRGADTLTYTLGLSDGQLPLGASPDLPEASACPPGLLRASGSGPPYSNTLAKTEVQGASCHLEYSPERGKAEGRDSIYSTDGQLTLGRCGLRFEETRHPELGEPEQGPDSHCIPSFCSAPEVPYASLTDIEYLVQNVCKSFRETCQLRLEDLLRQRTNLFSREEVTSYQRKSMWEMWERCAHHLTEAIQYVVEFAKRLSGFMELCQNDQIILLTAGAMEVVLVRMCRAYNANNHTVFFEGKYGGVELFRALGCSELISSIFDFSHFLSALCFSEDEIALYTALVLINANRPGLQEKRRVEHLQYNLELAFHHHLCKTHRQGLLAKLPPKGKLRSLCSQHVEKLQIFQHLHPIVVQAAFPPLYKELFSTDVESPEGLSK
#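 Luciferase reporter read in Schneider cells carrying Gal4-RORγ (mouse) and UAS-Photinus luciferase; cells given compound 1 h before 700 uM copper sulfate induction, then incubated 20 h at ambient temperature.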
# MCF10A rerep – DNA re-replication induction in MCF 10a cells | MCF 10A DNA re-replication, Hoechst nuclear intensity, 48 h | AID 624296 | 350,000 tested, 2.9% active | Potency, µM (series often up to 46.1 µM), without a hit: at the top dose activity, positive = re-replication, actives largely listed as activators; note: % of control where 0% means no effect; nearly all actives have a fitted effect of over 50% in size
# KB-3-1 tox – KB-3-1 parental cell cytotoxicity; KB-3-1 viability, CellTiter-Glo ATP luminescence, 72 h; Potency, µM (titrated, usually from 46.1 µM), most hits filed as cytotoxic; 400,000 tested, 1.4% active; note: % is set by controls: 0 for no effect and ±100 for the full control effect; nearly all actives have a fitted effect of over 60% in size
#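 KB-3-1 cells, DMEM (no phenol red) + 10% FBS; compound by pin transfer, 72 h, 37 °C. Readout: CellTiter-Glo luminescence after 10 min. Data normalized, curve-fitted.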
# * = called active by the depositor; i = inactive; u = inconclusive; x = no result given; [ ] = another dose, or the depositor's remark. This is a sample that favours compounds with a hit; in the whole collection about 10% have one here. Calls come from the whole dose curve; as a rule, active = well fitted curve in the direction sought with a large enough effect; inconclusive = small, poorly fitted or top-dose-only effect, or another doubt; inactive = no such curve, though single readings can be large; an effect the other way counts as inactive or inconclusive. Potency is the fitted concentration of half-maximal effect.
SMILES,VP16 counter,KB-V1 MDR tox,SW480 rerep,RORg inh,MCF10A rerep,KB-3-1 tox
C[C@@H]1CN([C@@H](C)CO)C(=O)CCCn2cc(nn2)CO[C@H]1CN(C)S(=O)(=O)c1ccc(Cl)cc1,x,i,x,x,x,i
Cc1nc2ccccc2n1Cc1ccccc1,u,u,-3%,1%[1.91 µM],-1%,i
Cc1ccc(S(=O)(=O)Nc2ccccc2OC(C(=O)OC(C)(C)C)C(=O)OC(C)(C)C)cc1,x,u,x,x,x,i
COc1cc(-c2cc(NC(C)=O)c3ncc(-c4ccc(C(C)=O)cc4)n3c2)cc(OC)c1OC,x,23µM*,x,x,x,u
O=C(Nc1ccc2c(c1)OCCO2)c1[nH]c(C(F)(F)F)nc1-c1ccccc1,x,u,x,x,x,i
C/C=C/c1ccc(O)c(OC)c1,2%,i,-1%,-3%[10 µM],8%,i
COc1cc([N+](=O)[O-])cc2sc(NC(=O)c3c(F)cccc3F)nc12,u,i,0%,24%,0.73µM*,i
Brc1ccc(/C=C/C=N/Nc2nc3ccccc3s2)cc1,-3%,i,u,28%,7%,i
COc1ccc(C)c2sc(N(Cc3cccnc3)C(=O)CCc3ccccc3)nc12,x,i,x,x,x,i
CCOC(=O)c1nnc(-c2ccc(C)cc2)nc1Sc1ccc(Cl)cc1,-5%,i,-7%,3%,-2%,i
Cc1c(C(=O)NCc2cccnc2)oc2ccc(S(=O)(=O)N3CCCCC3)cc12,-11%,u,4%,u,-2%,u
COc1ccc(OCC2CCNCC2)cc1,x,i,3%,x,u,i
CCOCCCNC(=O)CN1C(=O)c2cccnc2Sc2ccccc21,x,i,x,x,x,i
CCOC(=O)N1N=C(c2ccc(C)cc2)CC1(O)C(F)(F)F (centres undefined),6.3µM*,i,-4%,6.3µM*,-12%,i
CN(C)Cc1ccccc1-c1cc(NC2CC2)ncn1,2%,x,x,1%,x,x
COc1ccc(Oc2cn[nH]c2-c2ccc(O)cc2O)cc1,-6%,i,2%,u,u,u
CCCCNC(=S)NC(=O)c1ccc([N+](=O)[O-])cc1,u,i,-5%,4.5µM*,23%,i
CC(C)CN(C(=O)COC(=O)c1cccs1)c1c(N)n(Cc2ccccc2)c(=O)[nH]c1=O,x,i,x,x,x,i
COc1cc([N+](=O)[O-])cc(/C=N/NC(=O)C(C)Nc2cccc(C)c2)c1O (centres undefined),1.1µM*,u,x,0.89µM*,u,u
Cn1cccc1C(=O)N1CCC2(CCCN(Cc3nccs3)C2)CC1,14%,x,x,28%,x,x
CC[C@@H]1CC=C[C@H]2[C@H]1C(=O)N(Cc1ccccc1)[C@H]2c1ccoc1,u,u,2%[9.22 µM],u,8.2µM*,15µM*
COc1cccc2sc3cc(NCc4ccc5c(c4)OCO5)ccc3c(=O)c12,x,u,u,x,4.1µM*,i
O=C(N/N=C/c1cccc(O)c1)c1ccccc1O,-3%,i,3%,u,0%,i
N#CCCn1c(=O)c(-c2ccc(F)cc2)nc2cnc(N3CCNCC3)nc21,-5%,x,x,4%,x,x
CC1(C)Cc2cccc(OCC(=O)Nc3ccccc3F)c2O1,x,i,-2%,x,21%,i
SMILES,VP16 counter,KB-V1 MDR tox,SW480 rerep,RORg inh,MCF10A rerep,KB-3-1 tox
O=C(Nc1ccc(OC(F)(F)F)cc1)Nc1cccc([N+](=O)[O-])c1,6.3µM*,16µM*,u,u,12µM*,12µM*
Cc1cc(=O)n(C(C)C(=O)NCc2ccccc2Cl)c2c1c(C)nn2-c1ccccc1 (centres undefined),x,i,x,x,x,i
O=C(NC(=S)Nc1ccc(S(=O)(=O)NC2CCCCC2)cc1)c1cccs1,0.45µM*,i,-1%,1.1µM*,17%,u
COc1ccc(CC(C)N2CCN(c3cccc(C(F)(F)F)c3)CC2)cc1OC (centres undefined),-8%,18µM*,-1%,-2%,4%,i
O=C(CCOc1ccccc1)N1CCN(S(=O)(=O)c2ccccc2F)CC1,x,21µM*,3%,x,3%,i
CN1CCCC(C)(C(=O)Nc2cccc(Oc3ccccc3)c2)C1 (centres undefined),x,i,x,x,x,i
Cc1c(N2C(=O)CSC2=S)c(=O)n(-c2ccccc2)n1C,1%,i,-5%,13µM*,u,u
COc1ccc(-c2noc(-c3ccccc3C(=O)NCc3ccco3)n2)cc1OC,x,3.7µM*,-4%,0%[0.365 µM],u,i
Cc1cc(NC(=O)c2sccc2C)n(-c2nc3ccccc3[nH]2)n1,3.5µM*,u,11%,1µM*,u,u
Oc1ccc(O)c(-c2cnns2)c1,u,u,u,3.2µM*,u,i
N/C(=N\N=C\c1ccc(Cl)cc1)N/N=C/c1ccc(Cl)cc1,-16%,x,0%,14µM*,u,x
CC(NC(=O)c1ccc2c(c1)N(Cc1ccc(Cl)cc1)C(=O)c1ccccc1S2=O)c1ccccc1 (centres undefined),x,i,x,x,x,i
CC(C)(C)CC(=O)Nc1nnc(C(F)(F)F)s1,9%,i,8%,u,-1%,i
N#Cc1c(C(F)(F)F)cc(-c2cccs2)nc1SCC(=O)O,-8%,i,-3%,-4%,0%,i
Cc1c(Cl)cccc1NC(=O)CSc1ncnc2c1cnn2CCc1ccccc1,6%,i,-1%[9.22 µM],15%,10µM*,i
CN1CCN(C(=S)NC(=O)c2ccc(Br)cc2)CC1,1.1µM*,i,-12%,0.89µM*,-1%,i
CCN1CCN(c2nc(SC)nc3sc4c(c23)CC(C)(C)OC4)CC1,0%,8.2µM*,-4%,1%,1%,i
O=C(NCCc1ccccc1)C(=O)NCC1CCCN1S(=O)(=O)c1ccccc1 (centres undefined),x,12µM*,18µM*,x,23µM*,u
CN(C)c1ccc(NC(=S)N2CCN(c3ncc(C(F)(F)F)cc3Cl)CC2)cc1,u,i,-14%,10µM*,u,i
CCc1nc2ccccc2n1CCC(C)C,13µM*,i,-7%,10µM*,u,i
CCOC(=O)c1cc(NC(=O)N(CC)C2CCCCC2)c(C)nc1C,u,23µM*,-2%,u,13%,i
Cc1c(O)ccc2c(CN(C)Cc3ccccc3)cc(=O)oc12,u,i,18µM*,23%,-36%,i
CCOc1ccccc1NS(=O)(=O)c1ccc2c(c1)CC(C)N2C(=O)C1CC1 (centres undefined),x,u,x,x,x,i
C/C(=N\NC(=S)NCCc1ccccc1)c1ccc(C#N)cc1,8.9µM*,i,u,4µM*,u,i

# High-throughput results deposited in PubChem by National Center for Advancing Translational Sciences (NCATS).
